Laboratory results reported in PubChem BioAssay AID1347416 (National Center for Advancing Translational Sciences (NCATS), 2020).
About 1,600 (39%) of roughly 4,100 compounds were called active. About 25% were inconclusive and are not listed. The call rests on the fitted dose curve; in most records, active means well fitted inhibition curve with a large enough effect; inconclusive means small, poorly fitted or top-dose-only effect; inactive means no such curve, though single readings can be large or run the other way. Some of the results follow. Where a call stands in place of a potency, no number is given.

Experiment: qHTS Validation assay for Inhibitors of Plasmodium falciparum Dd2 growth in vitro; further: nearly all actives have a fitted effect of over 70% in size
Conditions: P. falciparum Dd2 in RBCs, SYBR Green growth, 72 h; series mostly up to 28.7 µM
Outline: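 P. falciparum Dd2-infected red blood cells (2.5% hematocrit, 0.3% parasitemia) grown 72 h at 37 °C under 5% O2 with compounds in a titration, 29 uM to 0.5 nM final. Growth read as SYBR Green-1 fluorescence after ~16 h lysis; artesunate 300 nM as positive control.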
Potency means the concentration at half of the fitted maximal effect.

| Compound | Potency |
| --- | --- |
| O=C(NCc1ccncc1)[C@@H]1C[C@@H](c2ccc(F)cc2)N(Cc2ccccc2)C1 | inactive |
| O=C(Nc1ccc2c(N3CCOCC3)ncnc2c1)c1cccc(Cl)c1 | 4.73 µM (active) |
| C#CCNC(=O)C[C@@H]1c2nc(NC(=O)OCC=C)sc2C[C@@H]2[C@](C)(CO)[C@H](O)CC[C@]21C | 15 µM (active) |
| Cc1ccc(Cc2nc3ccccc3nc2SCC(=O)N2CCN(c3ccccc3)CC2)cc1 | inactive |
| CN(C(=O)c1ccc2c(c1)N(Cc1ccc(F)cc1)C(=O)c1ccccc1S2(=O)=O)C1CCCCC1 | inactive |
| CCOc1ccc2[nH]c3c(NCCN(C)C)ncnc3c2c1 | 16.8 µM (active) |
| CC(C)Sc1nc2sc3c(c2c(=O)n1Cc1ccccc1)CCCC3 | inactive |
| Cc1cccc(CNC(=O)Cn2nc(C)c3nn(-c4ccc(Cl)cc4)c(C)c3c2=O)c1 | inactive |
| O=C(Nc1ccc(CN2CCOCC2)cc1)c1ccc(-c2ccc(Br)cc2)o1 | inactive |
| Cc1ccc2c(n1)N(C)[C@H](CO)CCN(Cc1ccc(C(F)(F)F)cc1)C2 | 15.3 µM (active) |
| CC(C)(C)NC(=O)c1ccc(-c2nnc3ccc(NC(=O)C4CC4)cn23)cc1 | 9.44 µM (active) |
| Cc1cccc(NC(=O)Cn2nc3n(c2=O)CCCC3)c1C | inactive |
| Cc1nn2c(c1-c1ccccc1Oc1ccccc1)N(Cc1cccc(O)c1)CCC2 | 10.9 µM (active) |
| CN(C)CCCn1cnc2c(c1=N)C(c1ccccc1)c1ccc3ccccc3c1O2 (stereo not given) | 3.76 µM (active) |
| O=C(c1ccc(F)c(Cl)c1)N1CCC[C@H]1c1nc(-c2ccccc2)no1 | inactive |
| CCNc1nc(OC)nc(Oc2ccc(=O)n(-c3ccccc3)n2)n1 | 5.96 µM (active) |
| Oc1ccc(-c2n[nH]c(=S)n2-c2ccc3c(c2)OCCO3)c(O)c1 | 2.66 µM (active) |
| Cc1ccc(-c2cn3c(n2)N(C(=O)c2sc(C)nc2C)CCC3)cc1 | inactive |
| Cc1cc(=O)n(CC(=O)Nc2ccccc2F)c(N2CCc3ccccc3C2)n1 | inactive |
| O=C(Cn1c(=O)n(Cc2ccc(C(=O)NCc3ccc4c(c3)OCO4)cc2)c(=O)c2ccccc21)Nc1cccc(Cl)c1 | 5.96 µM (active) |
| CC1=C(C(=O)Nc2ccc(C)cc2C)C(c2cc(Br)ccc2F)n2ncc(C(=O)Nc3ccc(C)cc3)c2N1 (stereo not given) | 1.5 µM (active) |
| Cc1ccc(S(=O)(=O)N2CCC(C(=O)NCC3CC3)CC2)cc1 | inactive |
| CCc1ccc(Oc2c(C(F)(F)F)oc3c(CN4CCN(CC)CC4)c(O)ccc3c2=O)cc1 | 0.376 µM (active) |
| O=C(C1CC1)N1CCC(c2nc(C3CCOCC3)no2)CC1 | inactive |

| Compound | Potency |
| --- | --- |
| COc1ccc(-c2ccc3ncc(Nc4ccncc4)n3n2)cc1OC | 4.85 µM (active) |
| Cc1nc2c(c(-c3ccc(Cl)cc3)n1)CCN(C(=O)c1ccc(C(F)(F)F)cc1)CC2 | inactive |
| COc1cccc(C(=O)N2CCCC(Cc3noc(-c4ccncc4)n3)C2)c1 (stereo not given) | inactive |
| CCOC(=O)c1ccc(NC2=CC(c3ccc(O)c(OCC)c3)N(c3ccc(C(=O)OCC)cc3)C2=O)cc1 (stereo not given) | 3.35 µM (active) |
| CC(C(=O)NC1CCCC1)N1CCN(S(=O)(=O)c2ccc(C(C)(C)C)cc2)CC1 (stereo not given) | 8.41 µM (active) |
| O=C(Nc1ccncc1)C1c2ccccc2Oc2ccccc21 | inactive |
| COc1cc2c(cc1OC)CN(C(=O)c1ccco1)CC2 | inactive |
| Cn1c(=O)c2nc(SCC(=O)Nc3ccc(Cl)c(Cl)c3)n(C)c2n(C)c1=O | inactive |
| Cc1cccc(OCC(=O)NC2CCN(C(=O)c3cc4c(=O)[nH]c(C)cn4n3)CC2)c1 | inactive |
| COC(=O)c1ccc(Nc2nnc(-c3ccc(C)c(S(=O)(=O)N4CCN(C)CC4)c3)c3ccccc23)cc1 | 8.41 µM (active) |
| O=c1c2cc3c(nc2ncn1Cc1ccccc1F)CCCC3 | inactive |
| N#Cc1ccc(NC(=O)Nc2ccc(Cl)cc2)cc1 | 5.31 µM (active) |
| COc1ccc(-c2ccc3c(n2)CN(Cc2csc(C)n2)C(=O)CO3)cc1F | inactive |
| Oc1ccc(Cl)cc1CNCc1cccc2ccccc12 | 0.842 µM (active) |
| CC1CCCN(Cc2c(O)ccc3c(=O)c(-c4ccccc4Cl)c(C(F)(F)F)oc23)C1 (stereo not given) | 0.842 µM (active) |
| COc1ccccc1C(=O)N[C@H]1[C@H](O)[C@H](O)C[C@@H]1c1cccnc1 | inactive |
| COc1cccc(C(=O)Nc2cccc(-c3cn4c(C)csc4n3)c2)c1OC | inactive |
| C#Cc1ccc(C(=O)Nc2ccc(N3CCC(C)CC3)c(C(N)=O)c2)cc1 | 6.68 µM (active) |
| Cc1cccc(C(=O)N2CCc3cc(CNC(=O)c4ccc(Br)o4)ccc32)c1 | 9.44 µM (active) |
| Cc1cccn2c(=O)c3cc(C(=O)NC4CCCC4)c(=N)n(CCc4ccccc4)c3nc12 | 1.88 µM (active) |
| CNC(=O)[C@@H]1CN(Cc2ccc(C#N)cc2)C[C@H]1COC | inactive |
| COc1cc(O)c(C(CCN2CCCC(C)C2)c2cc(OC)c(OC)c(OC)c2)c(OC)c1 (stereo not given) | 1.88 µM (active) |
| COc1ccc(-c2noc(-c3cccn3CC(=O)Nc3ccccc3C)n2)cc1F | 5.31 µM (active) |
| COc1ccc(-n2nc3n(c2=O)CCN(C(=O)c2ccc(Cl)cc2)C3)cc1 | inactive |

| Compound | Potency |
| --- | --- |
| O=C1c2ccccc2C2=Nc3ccccc3SC(c3ccccc3F)C12 (stereo not given) | 4.73 µM (active) |
| Cc1ccc(C)c(-c2cc3c(=O)n(CCNC(=O)c4cccc(N(C)C)c4)ccn3n2)c1 | inactive |
| COc1cc(Cc2cc(N)nc(N)n2)cc(OC)c1OC | inactive |
| CN(C)c1cc(=O)c2ccnc(-c3ccccc3F)c2o1 | inactive |
| O=c1c2c([nH]c3ccccc13)CCCC2 | 6.68 µM (active) |
| COc1cccc(CNC(=O)CSc2n[nH]c(-c3ccccc3Cl)n2)c1OC | inactive |
| COc1cccc(CN2CCC3(CC2)Cc2ccccc2NC3=O)c1 | inactive |
| COc1cccc(CNc2ccc3c(c2)nc(C)n3C)c1OC | inactive |
| Cc1ccccc1-n1c(SCC(=O)Nc2ccc(Cl)cc2Cl)nc(O)cc1=O | inactive |
| COCCN1C(=O)CCc2cc(NC(=O)c3ccc4c(c3)OCO4)ccc21 | inactive |
| COc1ccccc1CC(=O)NCCn1ccn2nc(-c3ccc(C)c(C)c3)cc2c1=O | inactive |
| CCC(C)NC(=O)C1COC2(CCN(C(=O)c3cccc(Cl)c3)CC2)N1C(=O)c1ccccc1C (stereo not given) | inactive |
| O=C1NCCCCCCN(C(=O)c2cnccn2)[C@H]2CCCC[C@@H]12 | inactive |
| OC(CNCc1cccc(Cl)c1)c1ccccc1 (stereo not given) | 4.73 µM (active) |
| CN1C(=O)CCC2(C(=O)O)CCCC=C12 (stereo not given) | inactive |
| COCCOc1cc(=O)n2c(c1C(=O)NCc1ccc(OC)cc1)CCOCC2 | inactive |
| CCCCn1c(=N)c(C(=O)NC2CCCCC2)cc2c(=O)n3cccc(C)c3nc21 | 1.5 µM (active) |
| O=C(c1ccccc1Cl)N1CCc2nc(-c3ccccc3)nc(-c3ccc(Cl)cc3)c2C1 | inactive |
| Nc1cc2ccncc2c2ccccc12 | 0.266 µM (active) |
| COC(=O)c1[nH]c2cccc(Cl)c2c1NC(=O)CN1CCCCC1C (stereo not given) | inactive |
| CN(C)CC(O)COc1ccc(C(C)(C)c2ccc(OCC(O)CN(C)C)cc2)cc1 (stereo not given) | 8.41 µM (active) |
| COC[C@@H]1CN(Cc2cn[nH]c2-c2ccccc2)C[C@H]1c1nc(C)no1 | inactive |
| COc1ccc(CN2C[C@H]3CN(Cc4c[nH]c5ccccc45)CCN3C2=O)cc1 | 3.85 µM (active) |
| COc1ccc(S(=O)(=O)N2CCC(Oc3ncccc3C(=O)N3CCOCC3)C2)cc1 (stereo not given) | inactive |

| Compound | Potency |
| --- | --- |
| O=C(CC1CCCN(c2cnn(CC3CC3)c(=O)c2)C1)N1CCN(c2ccccn2)CC1 (stereo not given) | inactive |
| CCOC(=O)c1cnc2ccc(OC)cc2c1Nc1ccc(N2CCN(C)CC2)cc1 | 1.68 µM (active) |
| O=C(Cc1ccc(O)cc1)N1CC(CNc2ccccc2)C2(C1)CN(c1ccccc1)C2 (stereo not given) | 0.243 µM (active) |
| CCO[C@H]1CN(C(=O)CCc2nc3c(C)c(C)ccc3[nH]2)C[C@@H]1O | inactive |
| CN(c1ccccc1)c1cc(=O)c2ccnc(-c3ccccc3O)c2o1 | inactive |
| N=c1c2c3c(sc2ncn1Nc1ccccc1)CCC3 | 3.35 µM (active) |
| Cc1ccsc1C(=O)N1CCC(n2cc(-c3nc(C(C)C)no3)nn2)CC1 | inactive |
| CC(C)CC(NC(=O)C(NC(=O)OC(C)(C)C)C(C)C)C(=O)NC(CCC(=O)OCc1ccccc1)C(N)=O (stereo not given) | 8.41 µM (active) |
| O=C(NCc1ccco1)C1CN(S(=O)(=O)c2ccccc2)CC12CCCCC2 (stereo not given) | inactive |
| Cc1ccc(Oc2c(C)nc(-c3ccccc3)[nH]c2=O)cc1 | 5.31 µM (active) |
| COc1ccc2nc3cc(Cl)ccc3c(Nc3cc(C(C)C)c(O)cc3C)c2c1 | 0.266 µM (active) |
| F[C@@H]1CN(CC2CC2)C[C@@H]1OCc1nc2ccccc2o1 | inactive |
| C[C@H]1CN=C(N(C)C)N1CCC1CCCCC1 | inactive |
| Cc1ccc(N(CC(=O)Nc2cccc(Cl)c2)S(=O)(=O)c2cccs2)cc1 | inactive |
| Oc1ccc(Br)cc1Cn1nnc2ccccc21 | inactive |
| Cc1c(N/N=C(\C#N)C(=O)c2ccccc2)c(=O)n(-c2ccccc2)n1C | 6.68 µM (active) |
| Clc1ccc2c(N3CCCC3)ccnc2c1 | 3.76 µM (active) |
| Cc1cccc(Cn2nnc3c2C(=O)c2ccccc2C3=O)c1 | inactive |
| Nc1nonc1-n1nnc(C(=O)N/N=C/c2ccc(Br)cc2)c1-c1ccc2c(c1)OCO2 | 0.422 µM (active) |
| N=c1c2c(n(Cc3ccc(F)cc3)c3c1CCC3)CCC2 | 3.35 µM (active) |
| Cc1cc(C)n(-c2nc3cc(Cl)ccc3nc2N2CCN(c3ccccc3F)CC2)n1 | inactive |
| CC(=O)Nc1nc2ccccc2n1Cc1ccc(Cl)cc1 | 8.41 µM (active) |
| Oc1ccc(-c2ccc(-c3nc(CCc4ccccc4)no3)cn2)cc1 | inactive |
